The record followed here is PubChem BioAssay AID1789 (The Scripps Research Institute Molecular Screening Center, 2009).

About 2,700 (0.93%) of roughly 290,000 compounds were called active. The sample as a whole holds a higher share of actives than the screen did. A number with no mark means an inactive call.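 The calls were made as follows: active = inhibition above the screen-wide mean plus 3 SD, computed separately per campaign (cut at about 16% in these data); inactive = the rest.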 Square brackets hold non-standard residues; d marks the D form. Peptide text beside a SMILES is read from it. * marks the point of attachment. PhAc = O=C(Cc1ccccc1)*

In general, inhibition refers to the change of the read-out against control, counted positive when it falls.

The subject of this assay is Heat shock protein HSP 90 (rabbit reticulocyte lysate; luciferase refolding). Put plainly: inhibitors of HSP90 chaperone activity – cell lysate, luminescence, primary screen (AID 1789).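 Also: 0% = DMSO wells and 100% = 60 µM geldanamycin wells; inhibitors lower the luminescence because luciferase stays unfolded.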 The note with it: 3 h, at 5.6 µM, stronger effect = higher value.
Consider `Cc1ccc(S(=O)(=O)NCC(=O)Nc2ccc3c(c2)OCCO3)cc1`, for which the inhibition is 5.88%.

Turning to `O=C(NCc1ccco1)/C(=C\c1cccc([N+](=O)[O-])c1)NC(=O)c1ccco1`, the inhibition was -0.13%. For `COC(=O)C1=C(O)/C(=C/c2ccc(OCC(=O)Nc3ccccc3)cc2)N=C1C` the value was 3.09%. For `COc1cc(/C=C(\C#N)c2nc3ccccc3[nH]2)ccc1O` the value was -1.74%; for `CCCCCCC(=O)Nc1nc(C)c(-c2csc(Nc3cccc(OC)c3)n2)s1`, 0.02%. For `Cc1ccc2nc(/C(C#N)=C\c3ccc(OC(=O)c4cccs4)cc3)[nH]c2c1` the value was 30.5% (active).

Turning to `CCOc1cccc(/C=C/c2ccc3ccccc3n2)c1OC(C)=O`, the inhibition was 11.8%.

Take `CCOC(=O)C1=C(c2ccccc2)NC(=S)NC1c1ccc(Cl)cc1` (configuration not stated): the inhibition was 2.24%. Take `O=C(Nc1nc2ccccc2s1)c1ccc2c(c1)OCO2`: the inhibition is 21.8% (active). Regarding `CC(C)C[C@@H](NC(=O)[C@H]1CCCN1C(=O)Cc1ccccc1)C(N)=O` (PhAc-[dP]-[dL]-NH2), the inhibition is -3.77%. For `Cc1nc(-c2ccc([N+](=O)[O-])cc2)c(-c2ccccc2)o1` the value was 10.2%; for `O=C(/C=C/c1cccc([N+](=O)[O-])c1)N1CCN(Cc2ccccc2)CC1`, -2.98%.

Turning to `COc1ccc(NC(=O)NCc2ccc3c(c2)OCO3)c(OC)c1`, the inhibition was -7.38%. Consider `Cc1cc(=O)oc2cc(OC(C)C(=O)NCCc3ccc(S(N)(=O)=O)cc3)ccc12` (configuration not stated), for which the inhibition was -1.68%. For `CCCCCN(C(=O)CCC(=O)OCC(=O)NCc1ccc(OC)cc1)c1c(N)n(CCCC)c(=O)[nH]c1=O` the value was -5.78%; for `CCN(CCCNC(=O)CCn1c(=O)[nH]c2ccsc2c1=O)c1ccccc1`, 0.39%.

For the compound `O=C(CSC(=S)N1CCOCC1)c1cc(Br)cc(Br)c1O`, the inhibition was -0.31%. For `COc1ccc(OC)c(NC(=O)c2ccc3c(c2)CCN3S(C)(=O)=O)c1` the value was -4.49%; for `COc1ccc(OCc2cccc(C(=O)N3CCCC3)c2)cc1`, 12.3%; for `C=C(C)CNC(=O)c1ccc(OC2CCN(C(=O)COC)CC2)cc1`, 2.35%.

As for `COc1ccc(N2CCN(C(=O)c3cn(C)c4ccc(S(=O)(=O)N5CCOCC5)cc4c3=O)CC2)cc1`, the inhibition is -3.81%. In the case of `COc1cc(SC)ccc1C(=O)NCCOc1ccccc1Cl`, the inhibition is 3.08%. For `Clc1cccc(N=C2NN=C(c3ccc4c(c3)OCCO4)CS2)c1` the value was 38.8% (active); for `CCCCCc1ccc(-c2ccc(OCC)cc2)nc1`, 0.91%.

Take `NNC(=O)c1nnn(-c2nonc2N)c1CN1CCCC1`: the inhibition is 2.68%.

`CCc1ccc(NC(=O)CCNS(=O)(=O)c2cccs2)cc1`: the inhibition was -2.78%. As for `Cc1c(C(=O)N(C)CCc2cnn(C)c2)oc2c(F)cccc12`, the inhibition is -3.1%.
